Tests used:
Test in all cases: log2 ratio of Biotin-Ahx-Ub-VS probe labelling (compound/DMSO); higher = less target engagement, active = hit call of the paper (q ≤ 0.05, log2 ratio ≤ -1)
Conditions in all cases: treatment time: 3 h
[1] = compound: CN(Cc1cccc(Br)c1)C(=O)CCl
How it was run: (§1)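 HEK293T lysate (495 µg per sample, in Tris/CHAPS/IGEPAL buffer with protease inhibitors) was treated in triplicate with compound at 50 or 200 µM or with DMSO for 3 h. It was then treated with Biotin-Ahx-Ub-VS (0.5 µM final) for 1 h. Labelled DUBs were NeutrAvidin-enriched, digested with LysC and trypsin, and run by diaPASEF LC-MS/MS. Median-normalised label-free quantities gave average log2 ratios compound/DMSO by unpaired t-test, using proteins with ≥2 unique peptides.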

[2] = compound: CN(Cc1cccc(OCc2ccccc2C)c1)C(=O)CCl
How it was run: as §1

[3] = compound: CN(Cc1ccccc1)C(=O)CCl
How it was run: as §1

[4] = compound: COc1ccc(CN(C)C(=O)CCl)cc1
How it was run: as §1

[5] = compound: COc1cccc(CN(CCCc2ccccc2)C(=O)CCl)c1
How it was run: as §1

[6] = compound: ClCC(=O)N1CCc2cc(Cl)c(Cl)cc2C1
How it was run: as §1

[7] = compound: ClCC(=O)N1CCc2nc(ncc2C1)-c1ccccc1
How it was run: as §1

[8] = compound: ClCC(=O)N1CCc2nocc2C1
How it was run: as §1

[9] = compound: ClCC(=O)N1CCc2scc(Br)c2C1
How it was run: as §1

[10] = compound: ClCC(=O)NC(C1CCCC1)c1cccs1
How it was run: as §1

Measured: log2 ratio of Biotin-Ahx-Ub-VS probe labelling

EIF3H (UniProt O15372)
Chain of UniProt O15372 (O15372 whole entry): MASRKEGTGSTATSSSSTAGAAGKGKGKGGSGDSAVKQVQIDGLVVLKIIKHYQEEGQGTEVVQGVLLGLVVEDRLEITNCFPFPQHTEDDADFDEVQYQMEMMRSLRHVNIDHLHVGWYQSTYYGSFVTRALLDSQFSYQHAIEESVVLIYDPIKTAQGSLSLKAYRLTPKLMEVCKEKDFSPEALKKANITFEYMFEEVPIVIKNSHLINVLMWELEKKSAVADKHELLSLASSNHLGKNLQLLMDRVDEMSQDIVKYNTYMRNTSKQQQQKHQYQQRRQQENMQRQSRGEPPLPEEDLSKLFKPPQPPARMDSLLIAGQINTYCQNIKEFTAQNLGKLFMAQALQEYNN
inactive: [1]; compound concentration: 50uM -0.0499 | [1]; compound concentration: 200uM -0.495 | [2]; compound concentration: 50uM -0.0626 | [2]; compound concentration: 200uM -0.0695 | [3]; compound concentration: 50uM -0.0247 | [3]; compound concentration: 200uM -0.0426 | [4]; compound concentration: 50uM -0.128 | [4]; compound concentration: 200uM 0.0275 | [5]; compound concentration: 50uM 0.0566 | [5]; compound concentration: 200uM 0.0114 | [6]; compound concentration: 50uM -0.344 | [6]; compound concentration: 200uM 0.309 | [7]; compound concentration: 50uM -0.162 | [7]; compound concentration: 200uM 0.025 | [8]; compound concentration: 50uM 0.0895 | [8]; compound concentration: 200uM -0.349 | [9]; compound concentration: 50uM -0.0247 | [9]; compound concentration: 200uM 0.0406 | [10]; compound concentration: 50uM -0.136 | [10]; compound concentration: 200uM 0.0107

UniProt P51784
Chain of UniProt P51784 (P51784 whole entry): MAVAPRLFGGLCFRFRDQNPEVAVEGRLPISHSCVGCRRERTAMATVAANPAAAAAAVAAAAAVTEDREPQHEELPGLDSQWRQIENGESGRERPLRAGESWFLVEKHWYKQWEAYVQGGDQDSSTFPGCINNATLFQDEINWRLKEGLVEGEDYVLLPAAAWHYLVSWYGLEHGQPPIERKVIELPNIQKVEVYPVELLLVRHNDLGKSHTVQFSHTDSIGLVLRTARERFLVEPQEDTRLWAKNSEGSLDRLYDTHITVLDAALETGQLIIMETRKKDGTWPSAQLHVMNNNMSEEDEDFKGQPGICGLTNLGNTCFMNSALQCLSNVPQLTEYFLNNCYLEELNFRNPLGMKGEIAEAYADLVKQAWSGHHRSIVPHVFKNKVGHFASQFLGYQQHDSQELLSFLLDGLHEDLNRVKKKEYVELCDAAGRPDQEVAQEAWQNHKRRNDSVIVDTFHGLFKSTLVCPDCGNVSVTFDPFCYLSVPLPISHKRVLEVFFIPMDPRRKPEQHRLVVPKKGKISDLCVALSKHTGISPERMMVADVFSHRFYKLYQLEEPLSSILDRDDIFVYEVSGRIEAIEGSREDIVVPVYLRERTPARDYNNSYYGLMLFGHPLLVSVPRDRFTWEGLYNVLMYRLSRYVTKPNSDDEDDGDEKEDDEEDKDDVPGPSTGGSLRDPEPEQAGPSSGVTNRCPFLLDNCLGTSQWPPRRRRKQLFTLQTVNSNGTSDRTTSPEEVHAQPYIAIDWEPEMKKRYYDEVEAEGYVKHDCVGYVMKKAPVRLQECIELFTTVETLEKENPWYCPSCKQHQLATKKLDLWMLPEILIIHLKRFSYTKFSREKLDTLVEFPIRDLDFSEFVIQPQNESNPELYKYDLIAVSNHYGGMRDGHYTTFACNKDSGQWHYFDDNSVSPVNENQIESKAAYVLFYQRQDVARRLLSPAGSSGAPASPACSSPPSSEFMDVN
inactive: [1]; compound concentration: 50uM 0.019 | [1]; compound concentration: 200uM -0.0885 | [2]; compound concentration: 50uM -0.394 | [2]; compound concentration: 200uM -0.417 | [3]; compound concentration: 50uM -0.135 | [3]; compound concentration: 200uM -0.305 | [4]; compound concentration: 50uM -0.149 | [4]; compound concentration: 200uM -0.291 | [5]; compound concentration: 50uM -0.0998 | [5]; compound concentration: 200uM -0.339 | [6]; compound concentration: 50uM 0.125 | [6]; compound concentration: 200uM -0.807 | [7]; compound concentration: 50uM 0.0941 | [7]; compound concentration: 200uM -0.284 | [8]; compound concentration: 50uM -0.0884 | [8]; compound concentration: 200uM -0.403 | [9]; compound concentration: 50uM -0.0183 | [9]; compound concentration: 200uM -0.573 | [10]; compound concentration: 50uM 0.0513 | [10]; compound concentration: 200uM -0.0659

USP22 (UniProt Q9UPT9)
Chain of UniProt Q9UPT9 (Q9UPT9 whole entry): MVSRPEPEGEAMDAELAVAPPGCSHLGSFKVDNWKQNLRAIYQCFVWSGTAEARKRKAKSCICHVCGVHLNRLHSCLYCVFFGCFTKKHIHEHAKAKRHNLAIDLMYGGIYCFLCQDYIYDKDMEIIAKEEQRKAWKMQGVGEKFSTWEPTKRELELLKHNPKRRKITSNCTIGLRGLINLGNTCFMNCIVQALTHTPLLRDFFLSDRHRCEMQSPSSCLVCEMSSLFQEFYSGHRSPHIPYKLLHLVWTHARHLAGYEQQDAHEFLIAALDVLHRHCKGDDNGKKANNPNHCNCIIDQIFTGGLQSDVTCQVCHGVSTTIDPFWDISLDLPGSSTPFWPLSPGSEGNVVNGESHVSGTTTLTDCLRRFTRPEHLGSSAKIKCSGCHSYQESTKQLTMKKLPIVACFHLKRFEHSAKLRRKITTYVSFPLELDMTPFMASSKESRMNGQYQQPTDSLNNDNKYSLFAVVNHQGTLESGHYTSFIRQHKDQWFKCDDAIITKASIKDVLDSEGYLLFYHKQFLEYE
inactive: [1]; compound concentration: 50uM -0.105 | [1]; compound concentration: 200uM 0.476 | [2]; compound concentration: 50uM -0.278 | [2]; compound concentration: 200uM -0.429 | [3]; compound concentration: 50uM -0.208 | [3]; compound concentration: 200uM -0.176 | [4]; compound concentration: 50uM -0.0376 | [4]; compound concentration: 200uM -0.15 | [5]; compound concentration: 50uM -0.102 | [5]; compound concentration: 200uM -0.225 | [6]; compound concentration: 50uM -0.0223 | [6]; compound concentration: 200uM -0.226 | [7]; compound concentration: 50uM -0.0429 | [7]; compound concentration: 200uM -0.339 | [8]; compound concentration: 50uM 0.0391 | [8]; compound concentration: 200uM -0.233 | [9]; compound concentration: 50uM -0.0943 | [9]; compound concentration: 200uM -0.362 | [10]; compound concentration: 50uM -0.0796 | [10]; compound concentration: 200uM -0.154

ATXN3 (UniProt P54252)
Chain of UniProt P54252 (P54252 whole entry): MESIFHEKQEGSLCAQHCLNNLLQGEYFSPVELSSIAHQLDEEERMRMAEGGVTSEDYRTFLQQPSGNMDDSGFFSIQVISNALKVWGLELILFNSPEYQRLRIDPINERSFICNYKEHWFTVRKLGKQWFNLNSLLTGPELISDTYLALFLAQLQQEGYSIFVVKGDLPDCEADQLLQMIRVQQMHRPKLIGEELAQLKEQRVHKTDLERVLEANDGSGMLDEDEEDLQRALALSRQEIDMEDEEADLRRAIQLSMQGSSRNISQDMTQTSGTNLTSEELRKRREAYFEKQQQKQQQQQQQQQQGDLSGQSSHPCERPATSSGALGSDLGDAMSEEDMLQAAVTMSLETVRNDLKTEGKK
inactive: [1]; compound concentration: 50uM -0.252 | [1]; compound concentration: 200uM -0.624 | [2]; compound concentration: 50uM -0.719 | [3]; compound concentration: 50uM -0.361 | [3]; compound concentration: 200uM -0.872 | [4]; compound concentration: 50uM -0.229 | [4]; compound concentration: 200uM -0.842 | [5]; compound concentration: 50uM -0.391 | [5]; compound concentration: 200uM -0.729 | [6]; compound concentration: 50uM -0.915 | [7]; compound concentration: 50uM -0.221 | [8]; compound concentration: 50uM -0.325 | [9]; compound concentration: 50uM -0.485 | [10]; compound concentration: 50uM 0.0786 | [10]; compound concentration: 200uM -0.141
active: [2]; compound concentration: 200uM -1.1 | [6]; compound concentration: 200uM -2.63 | [7]; compound concentration: 200uM -1.26 | [8]; compound concentration: 200uM -1.08 | [9]; compound concentration: 200uM -1.78

USP25 (UniProt Q9UHP3)
Chain of UniProt Q9UHP3 (Q9UHP3 whole entry): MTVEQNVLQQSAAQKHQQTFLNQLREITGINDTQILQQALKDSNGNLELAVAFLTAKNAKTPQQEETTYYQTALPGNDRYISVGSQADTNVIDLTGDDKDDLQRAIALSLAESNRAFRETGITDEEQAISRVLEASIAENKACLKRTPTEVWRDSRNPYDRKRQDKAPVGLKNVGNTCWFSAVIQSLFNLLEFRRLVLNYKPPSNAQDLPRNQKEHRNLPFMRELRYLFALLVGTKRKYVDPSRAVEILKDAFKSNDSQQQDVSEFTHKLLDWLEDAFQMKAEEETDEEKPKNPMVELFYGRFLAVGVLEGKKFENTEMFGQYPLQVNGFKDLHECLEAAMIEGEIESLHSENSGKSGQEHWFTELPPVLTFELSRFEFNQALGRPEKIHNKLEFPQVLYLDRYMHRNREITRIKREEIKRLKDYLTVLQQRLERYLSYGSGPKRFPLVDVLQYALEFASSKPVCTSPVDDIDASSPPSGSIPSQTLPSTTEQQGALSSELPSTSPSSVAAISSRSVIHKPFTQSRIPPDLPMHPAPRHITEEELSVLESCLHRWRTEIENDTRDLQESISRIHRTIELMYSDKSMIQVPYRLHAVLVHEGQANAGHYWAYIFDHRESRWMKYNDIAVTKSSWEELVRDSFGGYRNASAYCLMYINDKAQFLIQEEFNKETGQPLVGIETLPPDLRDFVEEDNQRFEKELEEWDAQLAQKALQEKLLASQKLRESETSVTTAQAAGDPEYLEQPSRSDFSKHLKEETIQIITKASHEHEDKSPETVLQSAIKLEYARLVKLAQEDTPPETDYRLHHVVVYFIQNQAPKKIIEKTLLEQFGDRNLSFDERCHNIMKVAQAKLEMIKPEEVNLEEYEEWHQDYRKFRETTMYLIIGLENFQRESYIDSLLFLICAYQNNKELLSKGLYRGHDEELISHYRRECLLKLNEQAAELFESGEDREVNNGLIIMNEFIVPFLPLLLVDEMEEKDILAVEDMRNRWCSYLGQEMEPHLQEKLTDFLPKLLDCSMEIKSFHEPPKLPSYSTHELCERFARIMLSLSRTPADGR
inactive: [1]; compound concentration: 50uM 0.514 | [2]; compound concentration: 200uM -0.67 | [3]; compound concentration: 50uM -0.138 | [3]; compound concentration: 200uM -0.338 | [4]; compound concentration: 50uM -0.545 | [4]; compound concentration: 200uM -0.345 | [5]; compound concentration: 50uM 0.265 | [5]; compound concentration: 200uM -0.358 | [6]; compound concentration: 50uM 0.409 | [6]; compound concentration: 200uM -0.517 | [7]; compound concentration: 50uM -0.562 | [7]; compound concentration: 200uM 0.332 | [8]; compound concentration: 50uM -0.946 | [8]; compound concentration: 200uM -0.711 | [9]; compound concentration: 50uM 0.621 | [9]; compound concentration: 200uM -0.242 | [10]; compound concentration: 50uM -0.129 | [10]; compound concentration: 200uM -0.557
active: [1]; compound concentration: 200uM -1.46 | [2]; compound concentration: 50uM -1.05

USP10 (UniProt Q14694)
Chain of UniProt Q14694 (Q14694 whole entry): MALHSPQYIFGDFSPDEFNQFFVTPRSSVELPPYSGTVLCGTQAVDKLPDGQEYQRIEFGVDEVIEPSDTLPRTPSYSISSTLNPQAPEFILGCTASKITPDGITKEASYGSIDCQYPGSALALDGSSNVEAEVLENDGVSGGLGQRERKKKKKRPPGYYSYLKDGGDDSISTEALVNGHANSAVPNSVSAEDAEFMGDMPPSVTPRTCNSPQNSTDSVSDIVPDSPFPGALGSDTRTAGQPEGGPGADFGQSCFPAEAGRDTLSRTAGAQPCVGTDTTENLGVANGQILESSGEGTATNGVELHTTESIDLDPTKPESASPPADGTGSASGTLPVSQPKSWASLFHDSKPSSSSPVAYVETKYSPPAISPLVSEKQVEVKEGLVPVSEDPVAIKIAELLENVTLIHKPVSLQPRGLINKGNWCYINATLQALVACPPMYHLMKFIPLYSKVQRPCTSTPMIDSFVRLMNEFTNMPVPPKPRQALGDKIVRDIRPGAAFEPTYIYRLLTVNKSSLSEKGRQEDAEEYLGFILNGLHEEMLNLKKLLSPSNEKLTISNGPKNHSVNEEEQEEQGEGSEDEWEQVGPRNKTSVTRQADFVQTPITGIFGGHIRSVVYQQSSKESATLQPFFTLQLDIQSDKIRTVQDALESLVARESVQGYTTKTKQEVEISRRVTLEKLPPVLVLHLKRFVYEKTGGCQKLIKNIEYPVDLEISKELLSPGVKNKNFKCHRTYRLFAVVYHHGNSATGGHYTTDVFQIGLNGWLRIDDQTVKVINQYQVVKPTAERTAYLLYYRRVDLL
inactive: [1]; compound concentration: 50uM -0.146 | [1]; compound concentration: 200uM -0.153 | [2]; compound concentration: 50uM -0.287 | [2]; compound concentration: 200uM -0.0982 | [3]; compound concentration: 50uM -0.177 | [3]; compound concentration: 200uM 0.0371 | [4]; compound concentration: 50uM -0.151 | [4]; compound concentration: 200uM -0.0732 | [5]; compound concentration: 50uM -0.12 | [5]; compound concentration: 200uM 0.0548 | [6]; compound concentration: 50uM -0.188 | [6]; compound concentration: 200uM -0.0346 | [7]; compound concentration: 50uM -0.0484 | [7]; compound concentration: 200uM -0.151 | [8]; compound concentration: 50uM -0.2 | [8]; compound concentration: 200uM -0.136 | [9]; compound concentration: 50uM -0.066 | [9]; compound concentration: 200uM 0.0425 | [10]; compound concentration: 50uM -0.148 | [10]; compound concentration: 200uM 0.0706

OTUB1 (UniProt Q96FW1)
Chain of UniProt Q96FW1 (Q96FW1 whole entry): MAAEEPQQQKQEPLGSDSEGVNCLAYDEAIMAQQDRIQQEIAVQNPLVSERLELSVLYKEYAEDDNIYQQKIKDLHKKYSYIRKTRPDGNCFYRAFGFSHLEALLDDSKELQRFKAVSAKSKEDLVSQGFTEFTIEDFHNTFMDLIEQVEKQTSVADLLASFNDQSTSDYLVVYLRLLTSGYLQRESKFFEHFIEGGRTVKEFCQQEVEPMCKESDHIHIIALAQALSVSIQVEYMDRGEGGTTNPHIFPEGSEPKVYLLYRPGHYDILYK
inactive: [1]; compound concentration: 50uM 0.0635 | [1]; compound concentration: 200uM 0.0164 | [2]; compound concentration: 50uM -0.366 | [2]; compound concentration: 200uM 0.0592 | [3]; compound concentration: 50uM -0.0602 | [3]; compound concentration: 200uM -0.159 | [4]; compound concentration: 50uM -0.0667 | [4]; compound concentration: 200uM -0.232 | [5]; compound concentration: 50uM -0.125 | [5]; compound concentration: 200uM -0.389 | [6]; compound concentration: 50uM 0.182 | [6]; compound concentration: 200uM -0.161 | [7]; compound concentration: 50uM -0.0139 | [7]; compound concentration: 200uM -0.309 | [8]; compound concentration: 50uM -0.139 | [8]; compound concentration: 200uM -0.129 | [9]; compound concentration: 50uM 0.0181 | [9]; compound concentration: 200uM -0.0887 | [10]; compound concentration: 50uM 0.00867 | [10]; compound concentration: 200uM -0.00015

PSMD7 (UniProt P51665)
Chain of UniProt P51665 (P51665 whole entry): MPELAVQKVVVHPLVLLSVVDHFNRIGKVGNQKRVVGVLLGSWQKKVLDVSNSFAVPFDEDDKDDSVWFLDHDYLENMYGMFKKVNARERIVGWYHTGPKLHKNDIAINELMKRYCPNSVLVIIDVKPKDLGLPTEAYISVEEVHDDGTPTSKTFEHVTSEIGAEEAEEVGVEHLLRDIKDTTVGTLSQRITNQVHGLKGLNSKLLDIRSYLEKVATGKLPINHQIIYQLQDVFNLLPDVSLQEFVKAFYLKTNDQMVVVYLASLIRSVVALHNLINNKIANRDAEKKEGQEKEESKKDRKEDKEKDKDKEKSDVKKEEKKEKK
inactive: [1]; compound concentration: 50uM -1.92 | [1]; compound concentration: 200uM 0.377 | [2]; compound concentration: 50uM 0.204 | [2]; compound concentration: 200uM -0.694 | [3]; compound concentration: 50uM 0.305 | [3]; compound concentration: 200uM 1.21 | [4]; compound concentration: 50uM -0.346 | [4]; compound concentration: 200uM 2.6 | [5]; compound concentration: 50uM 0.459 | [5]; compound concentration: 200uM 0.335 | [6]; compound concentration: 50uM -1.17 | [6]; compound concentration: 200uM 0.126 | [7]; compound concentration: 50uM -0.153 | [7]; compound concentration: 200uM 0.514 | [8]; compound concentration: 50uM 0.812 | [8]; compound concentration: 200uM 0.83 | [9]; compound concentration: 50uM 0.689 | [9]; compound concentration: 200uM 0.149 | [10]; compound concentration: 50uM 0.0697 | [10]; compound concentration: 200uM 0.463

Reference: the supplement of paper PMC11732987, “Enantioselective OTUD7B fragment discovery through chemoproteomics screening and high-throughput optimisation” (Communications Chemistry, 2025)
